# Among all 310,000 compounds or so, about 14,000 (4.5%) showed an effect of 50% or more. The effect is printed as a negative number. The sample holds strong results, similar compounds and a random draw of the others, so the mix is not that of the screen.
# Molecular target: human ether-à-go-go-related gene (hERG) potassium channel (human, UniProt Q12809)
# Test: primary screen, population patch clamp on CHO cells stably expressing hERG; higher = less effect of the substance
# 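Note: peak tail current of the secondary pulse compared with the same well before compound.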
# human ether-à-go-go-related gene (hERG) potassium channel, sequence (Q12809 whole entry, looked up): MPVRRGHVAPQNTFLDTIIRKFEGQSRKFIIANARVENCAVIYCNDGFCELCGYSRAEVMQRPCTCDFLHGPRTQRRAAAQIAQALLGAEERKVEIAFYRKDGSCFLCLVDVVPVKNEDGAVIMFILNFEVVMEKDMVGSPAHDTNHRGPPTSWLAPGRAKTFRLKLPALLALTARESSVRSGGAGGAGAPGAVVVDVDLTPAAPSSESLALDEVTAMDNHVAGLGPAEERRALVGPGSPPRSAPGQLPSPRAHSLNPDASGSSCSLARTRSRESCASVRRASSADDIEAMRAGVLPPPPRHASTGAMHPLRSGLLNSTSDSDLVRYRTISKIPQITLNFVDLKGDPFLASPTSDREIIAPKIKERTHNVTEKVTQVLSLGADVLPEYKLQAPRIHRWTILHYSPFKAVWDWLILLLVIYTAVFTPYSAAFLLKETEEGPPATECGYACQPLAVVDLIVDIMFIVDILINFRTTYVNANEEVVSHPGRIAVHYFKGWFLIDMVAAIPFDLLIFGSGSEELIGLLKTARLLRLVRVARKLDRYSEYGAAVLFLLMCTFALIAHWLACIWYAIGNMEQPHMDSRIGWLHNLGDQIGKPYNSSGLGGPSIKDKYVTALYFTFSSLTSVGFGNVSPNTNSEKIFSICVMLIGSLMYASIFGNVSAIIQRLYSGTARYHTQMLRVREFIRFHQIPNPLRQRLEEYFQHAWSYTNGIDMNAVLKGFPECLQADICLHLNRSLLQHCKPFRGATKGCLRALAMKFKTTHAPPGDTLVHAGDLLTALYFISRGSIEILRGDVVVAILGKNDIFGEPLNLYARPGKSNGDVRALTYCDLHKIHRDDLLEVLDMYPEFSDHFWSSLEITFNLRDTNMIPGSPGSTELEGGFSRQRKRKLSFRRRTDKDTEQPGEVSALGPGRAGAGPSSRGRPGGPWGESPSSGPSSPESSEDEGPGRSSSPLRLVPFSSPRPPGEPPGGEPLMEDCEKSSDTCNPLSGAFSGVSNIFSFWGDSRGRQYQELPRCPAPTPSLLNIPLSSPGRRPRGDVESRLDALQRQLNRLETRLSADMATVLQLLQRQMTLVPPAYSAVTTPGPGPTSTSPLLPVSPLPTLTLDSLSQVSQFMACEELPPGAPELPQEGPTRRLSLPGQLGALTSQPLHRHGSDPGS
row,SMILES,"hERG current change (%, negative = inhibition) at 10uM [%]"
1,CCOc1ccc(C(=O)CN2CCN(S(=O)(=O)c3ccc(Cl)cc3)CC2)cc1,-40.2
2,CCOC(=O)/C(C#N)=N/Nc1c(S(=O)(=O)Cc2ccco2)csc1C(=O)OC,11.4
3,Cc1ccc(NC(=S)N2CCN(S(=O)(=O)c3c(F)cccc3F)CC2)cc1C,-17.6
4,COC(=O)C1=C(CN2CCN(C)CC2)NC(=O)NC1c1cc(C)ccc1C (stereo not shown),-41
5,O=c1[nH]c(=S)n(CCC2=CCCCC2)c(O)c1/C=N/Nc1ccccc1,-7.83
6,COc1cc(C(CCN2CCCC2)c2c(OC)cc(OC)c3c(C)cc(=O)oc23)cc(OC)c1OC (stereo not shown),-75.5
7,CCc1ccc2nc(N3CCN(C)CC3)c(C#N)cc2c1,-54.3
8,CCOC(=O)c1cnc2c(cnn2C)c1NCCC#N,-7.43
9,COc1ccc(C(=O)O/N=C(\N)Cc2ccc([N+](=O)[O-])cc2)c(OC)c1,-57.1
10,O=C(c1ccccc1)N1CCN(c2ccc([N+](=O)[O-])c(N3CCOCC3)c2)CC1,-7.22
11,O=C(O)C1CC(c2ccccc2)=Nc2ccccc2S1 (stereo not shown),1.43
12,O=C(CSc1nc2ncc(Cl)cc2[nH]1)Nc1cccc(F)c1,12.8
13,Cc1cccc2cc(COC(=O)C(C)C)c(=O)[nH]c12,-69.3
14,Cn1c(N)c(C(=O)COC(=O)c2ccco2)c(=O)n(C)c1=O,5.09
15,CCOc1ccc(CCNC(=O)Nc2ccccc2C)cc1OCC,5.4
16,CCOC(=O)c1c(CNCCN(CC)CC)n(C)c2cc(Br)c(OC)cc12.Cl,-68.5
17,Cc1ccc(N(CC(=O)NC2CCCCC2)C(=O)CCC(=O)Nc2nccs2)cc1,-4.93
18,COc1ccc(CCNCc2ccsc2)cc1OC,1.86
19,O=C(Nc1ccc(Cl)c(C(F)(F)F)c1)NC1CC2CCCC(C1)N2Cc1ccccc1 (stereo not shown),-71
20,O=C(NCCc1c[nH]c2ccccc12)c1ccco1,3.71
21,CCN(CCCNC(=O)c1c(C)cc(=O)oc1C)c1ccccc1,-52.7
22,CCC(C)N(C)Cc1cccc(C2(O)CCN(S(=O)(=O)c3ccc(F)c(C)c3)CC2)c1 (stereo not shown),-72.4

row,SMILES,"hERG current change (%, negative = inhibition) at 10uM [%]"
1,Cc1cc2nc3n(c2cc1C)CC1CC(C(=O)NCc2ccccc2)N(C)C31 (stereo not shown),-31.4
2,C/C(=N\NC(=O)c1cc(-c2ccc(O)cc2)nc2ccccc12)c1cccnc1,11.7
3,COC(=O)c1c(C(=O)OC)c2ccccn2c1C(=O)c1ccccc1,6.74
4,Cc1nnc2c(NC(C)C)nc3ccccc3n12,-26.8
5,CCOC(=O)N1CCC(Nc2c(-c3ccccc3)c(=O)c2=O)CC1,-23.2
6,CC(C)Cn1c(=O)c2ccccc2n2c(CCC(=O)NC3CCN(Cc4ccccc4)CC3)nnc12,-39.4
7,COc1ccc(-c2c[n+](CC(=O)N3c4ccccc4Sc4ccccc43)c3n2CCC3)cc1.[Cl-],-38.2
8,COc1ccc(OC)c(S(=O)(=O)n2nnc3cc(Cl)ccc32)c1,4.31
9,CCc1ccc(S(=O)(=O)N2c3ccc(C)cc3C3CN(C)CCC32)cc1 (stereo not shown),-60.4
10,CC1CN(c2ccc([N+](=O)[O-])nc2)CC(C)O1 (stereo not shown),-21.6
11,Br.N=c1n(CCN2CCCCC2)c2ccccc2n1CC(=O)c1cccc([N+](=O)[O-])c1,-69
12,CCOc1ccccc1NC(=O)CN1CCC(C(=O)c2ccc(F)cc2)CC1,-20.9
13,CCOC(=O)n1c(=O)n(Cc2ccc(Cl)cc2Cl)c2ccccc21,-3.22
14,CN(C)CCCn1c(N)c(S(=O)(=O)c2ccccc2)c2nc3ccccc3nc21,-51.1
15,O=S(=O)(NCCc1ccncc1)c1ccc(F)cc1,12
16,CCN1CC(CNCc2cn(-c3ccc(OC)cc3)nc2-c2ccccc2Cl)CC1=O (stereo not shown),-24.4
17,CN1CCc2[nH]c3ccc(C(=O)NN)cc3c2C1,5.22
18,CN(CCOc1ccccc1)C(=S)Nc1ccc(OC(F)F)cc1,-55.2
19,CC1CCCCN1C(=O)COC(=O)c1cc(-c2cccs2)nn1-c1ccccc1 (stereo not shown),0.387
20,O=C(Nc1oc2ccccc2c(=O)c1-c1ccc(Cl)cc1)c1ccco1,-20.4
21,COC(=O)c1ccc2c(c1)C(C)(C)C(/C=C/c1ccc(OC)c(OC)c1OC)=[N+]2C.[I-],-2.88
22,COC(=O)c1ccccc1NC(=O)c1cc2n(n1)C(C(F)F)CC(C(F)F)N2 (stereo not shown),14

row,SMILES,"hERG current change (%, negative = inhibition) at 10uM [%]"
1,O=C(N/N=C/c1cccc(O)c1)C(=O)N1CCCCCC1,24.6
2,O=C1CCCC(O)=C1N=Nc1c(Cl)cc(Cl)cc1Cl,7.14
3,Cc1cccc(OCCCCCNCCO)c1,3.93
4,CCOC(=O)Cc1csc(NC(=O)c2ccco2)n1,0.229
5,COc1ccc(F)c(-c2nc(CN3CCN(C(=O)c4ccco4)CC3)c(C)o2)c1,-35.9
6,COc1ccccc1N1CCN(c2cc(N3CCCC3)nc(C)n2)CC1,-65.3
7,c1ccc2nc(N3CCOCC3)c(N3CCOCC3)nc2c1,-1.12
8,O=C(NCCCN1CCOCC1)c1cc(-c2ccc(Br)cc2)nc2ccccc12,-39.7
9,C=CCN1C(=O)c2ccc(C(=O)OCC(=O)N3CCN(c4ccccc4)CC3)cc2C1=O,7.02
10,CCCCCCCCCCCC(=O)N/N=C/c1ccco1,-11.2
11,CN(C)S(=O)(=O)c1cccc(NC(=O)COC(=O)c2cc(=O)c3ccccc3o2)c1,11.3
12,O=C(Nc1ccccc1)C1CCCN(C(=O)c2ccc(F)cc2)C1 (stereo not shown),-51.8
13,O=C(O)CCCN1C(=O)c2ccc(Oc3cccc([N+](=O)[O-])c3)cc2C1=O,17.6
14,O=C(NCC(=O)N1CCN(C(=O)c2ccco2)CC1)c1ccc(Br)cc1,-53.9
15,Cc1cc(=O)n2nc(N3CCCC(C(=O)N4CCN(c5ccccc5)CC4)C3)sc2n1 (stereo not shown),-53.5
16,O=C(c1ccc(-n2cncn2)c([N+](=O)[O-])c1)N1CCN(S(=O)(=O)c2ccc(Cl)cc2)CC1,-61.4
17,C=C1CCN(c2ccc(C(=O)NCCC)cc2[N+](=O)[O-])CC1,-48.3
18,CCn1c(=N)c(S(=O)(=O)c2ccc(F)cc2)cc2c(=O)n3ccccc3nc21,-10.5
19,Cc1nc(Nc2ccc3c(c2)OCCO3)c2c(C)c(C)sc2n1,-18.5
20,O=S(=O)(Nc1ncccn1)c1ccc(NC(=S)NCc2cccnc2)cc1,33.8
21,Cc1ccccc1OCC(=O)OCC(=O)NCc1cccs1,1.72
22,Cc1c(NC(=O)COC(=O)C2CC3C=CC2C3)c(=O)n(-c2ccccc2)n1C (stereo not shown),13.2

row,SMILES,"hERG current change (%, negative = inhibition) at 10uM [%]"
1,CCOc1ccc(Cn2c3ccc(OC)cc3c3nc4ccccc4nc32)cc1,15.4
2,CCN(CC)c1ccc(/C=N/Nc2nc(C)cc(C)n2)c(O)c1,-7.99
3,Cc1cc(NC(=O)Cn2c(=O)n(CCCCC(=O)NC3CCN(Cc4ccccc4)CC3)c(=O)c3ccccc32)n[nH]1,26.5
4,O=C1c2cccnc2C(Nc2ccc(S(=O)(=O)N3CCCCCC3)cc2)N1Cc1ccccc1 (stereo not shown),-9.79
5,CC(C)(C)NC(=O)NC(=O)CSc1nnc2ccccn12,-2.98
6,CCC(NC(=O)Nc1ncccc1C)(C(F)(F)F)C(F)(F)F,-3.33
7,Cc1cc(C(F)F)n2nc(C(=O)Nc3sc4c(c3C#N)CCC4)nc2n1,18.3
8,CN(C)c1ccc(C(=O)Nc2ccc(S(=O)(=O)NC3=NCCCCC3)cc2)cc1,-5.38
9,CN1CCN(C(=O)/C(C#N)=C/c2ccc(F)cc2)CC1.Cl,6.63
10,COCCCn1c(SCC(=O)NNC(=O)c2cccc(O)c2)nnc1-c1ccncc1,5.74
11,Cc1ccc(-n2ncc3c2CC(C)(C)CC3NC(=O)CCn2cncn2)cc1 (stereo not shown),-76.8
12,O=C(C1CCN(Cc2ccccc2)CC1)N1CCN(C/C=C/c2ccccc2)CC1.O=C(O)C(=O)O,-33.3
13,N/C(Cc1ccc([N+](=O)[O-])cc1)=N\OC(=O)c1ccccc1F,-35.6
14,COc1ccc(N2CCN(C(=O)CCC(=O)N3CCOc4ccc(Cl)cc43)CC2)cc1,-52.8
15,O=C(NCCOc1ccccc1)c1cc(C(=O)NCCOc2ccccc2)cc([N+](=O)[O-])c1,-15.2
16,O=C(CCl)Nc1cccc(Oc2ccccc2)c1,-22.4
17,COc1ccc(Nc2nc(-c3ccccc3)c3ccccc3n2)cc1,-5.22
18,CC(C)OCCCNC(=O)c1cc(-c2cccs2)nc2ccccc12,0.89
19,COc1ccccc1N1CCN(CCCn2c(=S)[nH]c3ccccc3c2=O)CC1,-61.6
20,Cc1cc(=O)oc2cc(NC(=O)c3ccccc3C(=O)O)ccc12,15.7
21,O=C(NC(Cc1c[nH]c2ccccc12)C(=O)N/N=C/c1ccc(Br)cc1)c1cccs1 (stereo not shown),8.02
22,COc1ccccc1C(=O)C1CCCN(Cc2cccc3nccnc23)C1 (stereo not shown),-67.4

# Reference: paper PMC4336329 (PLoS ONE, 2015)
